Source: PubChem BioAssay AID588405 (Sanford-Burnham Center for Chemical Genomics, 2011)
Hit rate of the full screen: of about 360,000 compounds, about 6,200 (1.7%) were called active. Many of the other results were omitted from the sample, so actives are more common in it than they were. Unmarked numbers belong to inactive results.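 The calls were made as follows: active = inhibition of at least 50% at 20 µM; inactive = the rest.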

assay: inhibition of PEG-3 promoter activity – cell-based, HeLa, luciferase luminescence, primary screen (AID 588405); conditions: HeLa PEG-Prom luciferase reporter, overnight, at 20 µM, active compounds read high

Row | SMILES | inhibition
1 | CCCNC(=O)C1(C)CCCN(Cc2c(C)nn(-c3ccccc3)c2C)C1 (stereo not given) | 5.49%
2 | O=C(Nc1cccc(F)c1)NC1CCCCCCC1 | -273%
3 | COc1ccc(NC(=O)c2sc(N3CCOCC3)nc2-c2ccccc2)c(OC)c1 | 20.4%
4 | Cc1cc(Br)cn2c(Cc3cccc(F)c3)c(-c3cccc(Br)c3)nc12 | 33.6%
5 | CC(C)NC(=O)Nc1ccc2c(c1)C(=O)N([C@H](C)CO)C[C@H](C)[C@@H](CN(C)Cc1ccc(C(F)(F)F)cc1)OCCCC[C@@H](C)O2 | 12.5%
6 | O=C(Nc1ccc(F)cc1)c1ccc(S(=O)(=O)NCc2cccnc2)cc1 | -20.7%
7 | COc1ccc(Cl)cc1NC(=O)CCS(=O)(=O)c1ccc(Br)cc1 | 21.8%
8 | COc1ccc(NC(=O)C2Cc3c(-c4ccc5c(c4)OCO5)ccnc3O2)cn1 (stereo not given) | 21.4%
9 | COc1ccc(CC(N)c2csc(NC(=O)NC(c3ccccc3)c3ccccc3)n2)cc1 (stereo not given) | 96.6% (active)
10 | CCOC(=O)c1ccccc1NC(=O)CSc1nc2c(sc(=S)n2CC)c(=O)[nH]1 | 8.72%
11 | Cc1ccc(NN=C2C(=O)OC(C)(C)OC2=O)c(C)c1 | -290%
12 | O=C(NCC1CCN(Cc2ccccc2Cl)CC1)Nc1cccc(Cl)c1 | 27.8%
13 | O=C(O)Cc1ccc(NCc2ccccc2Cl)cc1 | -84.7%
14 | COc1ccccc1NC(=O)Nc1nc(CC(=O)Nc2ccccc2F)cs1 | 4.34%
15 | CC(C(=O)NC1CCS(=O)(=O)C1)N1C(=O)/C(=C/c2ccc(Cl)cc2)SC1=S (stereo not given) | -7.3%
16 | CC(C)Nc1nc(NCCOc2ccccc2Cl)c2sccc2n1 | 34.3%
17 | Cc1cc2c(cc1C)N1C(=O)c3cc4ccccc4cc3NC(=O)C1C(=O)N2 (stereo not given) | 9.54%
18 | CCc1nc2c(OCCc3cccc(OC)c3)cccn2c1N(C)C(=O)c1ccc(C)cc1 | 5.31%
19 | CC1(C(=O)NS(=O)(=O)c2cccc(F)c2)CCN1C(=O)c1cccc2ccccc12 (stereo not given) | -0.5%
20 | CN1OC[C@@H]2CN(C(=O)c3cccc4ccccc34)[C@H](c3ccc(N4CCCCC4)cc3)C[C@@H]21 | 1%
21 | CCN(CC)C(=O)C1CCCN(Cc2cccc(Cl)c2)C1 (stereo not given) | 3.55%
22 | Cc1c(CN2CCC(CO)(CCOc3ccccc3)CC2)[nH]c2ccc(Cl)cc12 | 85.4% (active)
23 | O=C(Nc1ccc(C(=O)N2CCOCC2)cc1)Nc1cccc(C(F)(F)F)c1 | 2.67%

Row | SMILES | inhibition
24 | CCN(CC(=O)Nc1c(F)cccc1F)C(=O)c1ccc(S(=O)(=O)N2CCCCC2)cc1 | 3.57%
25 | FC(F)(F)Oc1ccccc1C(c1nnnn1C1CCCCC1)N1CCN(C/C=C/c2ccccc2)CC1 (stereo not given) | -12.9%
26 | Cc1ccc(C(=O)O/N=C(\N)c2ccccn2)cc1Cl | 62.4% (active)
27 | CCNC(=S)Nc1ccc2c(c1)c(=O)n(C)n2Cc1ccc(Cl)cc1 | -3.64%
28 | CCc1ccc(-c2cc3c(=O)n(CC(=O)NCCCN4CCN(Cc5ccccc5)CC4)nc(C)n3n2)cc1 | 105% (active)
29 | COc1ccc2sc(-c3ccc(S(C)(=O)=O)cc3)c(C#Cc3cncn3C)c2c1 | 54.5% (active)
30 | CCn1c(CC(=O)Nc2ccc(C)cc2)nnc1SCC(=O)Nc1nc(C)cs1 | -10.4%
31 | O=C(NCc1ccc2c(c1)OCO2)c1cc([N+](=O)[O-])ccc1N1CCOCC1 | 17.4%
32 | CCc1nc2ccc(C(=O)NC3CCN(Cc4ccccc4)CC3)cn2c1N(C)CCN1CCOCC1 | -22.2%
33 | COC(=O)c1ccc2nc(-c3cccc(Br)c3)c(Cc3ccc(OC)cc3C)n2c1 | -33%
34 | CCc1nc2c(OCC(=O)C(C)(C)C)cccn2c1N(C)C(=O)c1ccccc1F | -3.25%
35 | COC(=O)Cc1[nH]n(-c2nc3ccccc3s2)c(=O)c1C(C)=Nc1ccc(OC)cc1 | 89.1% (active)
36 | CCCNC(=O)C1(C)CCN(C(=O)c2ccccc2OC(F)(F)F)C1 (stereo not given) | -13.6%
37 | COCCSc1nnc(NC(=O)c2cc(OC)c(OC)cc2[N+](=O)[O-])s1 | 7.25%
38 | O=C(COC(=O)C12CC3CC(CC(O)(C3)C1)C2)NC12CC3CC(CC(C3)C1)C2 | 9.7%
39 | COC(=O)c1ccc(OCC(=O)NC(C)(C)C)cc1 | -42.5%
40 | Nc1nc2cc(Cl)ccc2n1N | -1.93%
41 | O=S1(=O)CC(N2CCN(c3ccccn3)CC2)CN1Cc1ccc(F)cc1 (stereo not given) | 10.9%
42 | CCNC(=O)C1(C)CCCN(C(=O)c2c(C)noc2C)C1 (stereo not given) | -5.02%
43 | Cc1ccc(N(Cc2cc3ccccc3[nH]c2=O)C(=O)c2cccs2)cc1 | 11.2%
44 | CCCC[C@@H]1CN=C(N)N1CCc1cc(C(F)(F)F)cc(C(F)(F)F)c1 | 64.1% (active)
45 | O=C(Nc1ccccc1)C1CCN(C(=O)c2ccc(Br)cc2)CC1 | -7.9%
46 | COCCCN(C(=O)CSCc1ccc(C)cc1)c1c(N)n(Cc2ccccc2)c(=O)[nH]c1=O | -0.45%

Row | SMILES | inhibition
47 | CCOc1nc(NCCN2CCOCC2)nc(Nc2ccc(C)cc2)n1 | 5.29%
48 | CCCNC(=O)C1(C)CCN1C(=O)C1(c2ccccc2)CC1 (stereo not given) | 8.72%
49 | O=C(Nc1ccc(S(=O)(=O)N2CCOCC2)cc1)C1CCN(S(=O)(=O)c2ccc(Cl)cc2)CC1 | 20.9%
50 | O=C(NCCN1CCOCC1)c1ccccc1N1C(=O)[C@@H]2Cc3c([nH]c4ccccc34)C(c3cccc(Cl)c3)N2C1=O (stereo not given in full) | 20.3%
51 | COc1ccc(-c2cc(-c3ccc(N)cc3)nc(N)c2C#N)cc1OC | 28.4%
52 | CC(=O)Nc1cnc(-c2ccc(O)cc2C)cn1 | -46.9%
53 | CCOC(=O)C1CCCN(C(=O)c2ccc(N(C)C)cc2)CC1 (stereo not given) | -7.67%
54 | CC(=O)Nc1ccc(C=CC(=O)c2ccc([N+](=O)[O-])cc2)cc1 | 4.26%
55 | CCOc1cc(N2CCOCC2)c(OCC)cc1NC(=O)COC(=O)[C@H](Cc1c[nH]c2ccccc12)NC(C)=O | 22.9%
56 | C=CC[C@@H](CC(=O)N[C@@H](CO)Cc1ccccc1)C(=O)NCCOC(=O)[C@@H](CC=C)CC(=O)OC(C)(C)C | 4.88%
57 | C=CCn1c(C)cc(C2=NNC(=NCC)SC2)c1C | 106% (active)
58 | Cc1nc2scc(-c3cccs3)c2c(=O)n1N | 3.36%
59 | CC1=CC(C)(C)NC(=S)N1NC(=O)c1ccccc1Cl | -9.1%
60 | CCCc1cc(=O)n2[nH]c(C)c(-c3ccc(Cl)cc3)c2n1 | 61.5% (active)
61 | Cc1onc(NC(=O)c2ccc([N+](=O)[O-])o2)c1Br | 14.7%
62 | O=C(CSc1nc2cccc(F)c2c(=O)n1-c1ccccc1)Nc1ccc2c(c1)CCC2 | 2.19%
63 | Cc1cc2nc(-c3ccco3)c(Cc3cccc(F)c3)n2c(C)c1Br | -26.2%
64 | Cc1ccc(CS(=O)Cc2ccc(C(=O)N3CCOCC3)o2)cc1 (stereo not given) | 11.9%
65 | CN(C)S(=O)(=O)N1CCN(c2ccc([N+](=O)[O-])cc2)CC1 | 14.5%
66 | COc1ccc(CN2CCC(C)(Oc3cccc(F)c3)C2)c2ccccc12 (stereo not given) | -19.4%
67 | NCCCCC(C(=O)O)N(C(=O)OCc1ccccc1)C(=O)OCc1ccccc1 (stereo not given) | 5.74%
68 | COc1cc([N+](=O)[O-])ccc1NC(=O)COC(=O)CCOc1ccc(C)cc1 | 51.2% (active)
69 | O=C(Cc1ccc([N+](=O)[O-])cc1)Nc1ccc(C(=O)N2CCOCC2)cc1 | -2.85%

Row | SMILES | inhibition
70 | CCOC(=O)c1c(C)[nH]c(C)c1S(=O)(=O)NCCCc1ccco1 | -7.04%
71 | N#Cc1cccc(CN2CCC(=O)N([C@H](CO)c3ccccc3)CC2)c1 | -12.2%
72 | Cc1cc(C)c2c(Cn3ccnc3)cc(=O)oc2c1 | 18.3%
73 | COc1ccc(/C=C/C(=O)c2c(O)cc(OC)cc2OC)cc1 | -132%
74 | COc1cc(Cn2c3ccc(NC(=O)CC(C)c4ccccc4)cc3c(=O)n2C)ccc1F (stereo not given) | 12.9%
75 | C/C(CC(=O)Nc1cccc(C(F)(F)F)c1)=N\NC(=O)C(=O)NCC(C)C | -1.6%
76 | O=C(Nc1cccc(Cc2ccccc2)c1)Nc1ccc2nc([C@@H]3O[C@H](CO)[C@@H](O)[C@H](O)[C@H]3O)[nH]c2c1 | -16.1%
77 | CCOc1c2ccc(C(=O)NCc3ccc4c(c3)OCO4)cc2nn1C | -10.3%
78 | COc1cccc(NC(=O)C2(C)CCN2C(=O)CCC2CCCC2)c1 (stereo not given) | 9.97%
79 | CCOC(=O)C1=CCC(c2ccc(F)cc2)N(S(=O)(=O)c2ccc(C)cc2)C1 (stereo not given) | 18.4%
80 | CCOP(=O)(OCC)C(Cc1ccccc1)N=C(c1ccccc1)c1ccccc1 (stereo not given) | 41.3%
81 | CNC(=O)NC(=O)C(OC(=O)c1cccc(S(=O)(=O)N2CCCCC2)c1)c1ccccc1 (stereo not given) | 8.72%
82 | COC(=O)CCCCC1=CCC2C(=O)C=C(O)C2C1 (stereo not given) | 0.22%
83 | COCCn1c(=S)[nH]c2cc(C(=O)NCCc3ccc(OC)c(OC)c3)ccc2c1=O | 17.6%
84 | CCN(CC)CCC(c1ccc2c(c1)OCO2)c1c(OC)cc(OC)c2c(-c3ccccc3)cc(=O)oc12 (stereo not given) | 56.4% (active)
85 | C=C1C2C[C@H](O)C(C)(C)[C@@]2(O)[C@H](O)C[C@]23C[C@@](C)(O)[C@H](CC[C@H]12)[C@H]3O (stereo not given in full) | 98.4% (active)
86 | Cc1cc(C(=O)CCl)c(C)n1CC1COc2ccccc2O1 (stereo not given) | 103% (active)
87 | O=C(C[C@H]1C[C@H](C(=O)N2CCOCC2)[C@@]2(CCC3CCCC3)c3[nH]c4ccc(Cl)cc4c3CCN2C1=O)NCc1ccco1 | 61.1% (active)
88 | Nc1nonc1-n1nnc(C(=O)N/N=C/c2cc(Br)ccc2O)c1CSC1=NCCS1 | 56.4% (active)
89 | CCCCC(=O)NC(c1ccc(OC)c(OC)c1)c1ccc2cccnc2c1O (stereo not given) | 60.4% (active)
90 | CC(=O)NC(c1ccccc1)c1nc(-c2cccc(C(C)C)c2)cs1 (stereo not given) | 4.34%
